# Test results published in PubChem BioAssay AID652054 (National Center for Advancing Translational Sciences (NCATS), 2013).
# The whole screen tested about 360,000 compounds, of which about 9,100 (2.5%) were called active. Not shown: some 4% with an inconclusive outcome. Cut-off read from the data, not from the text of the source: active = max response below about -50%; inconclusive = no clear call, values can overlap the other calls; inactive = above that. This excerpt belongs to a sample that is enriched for actives.
# Target: D(3) dopamine receptor (Homo sapiens) (UniProt P35462)
# Sequence (P35462 whole entry, looked up): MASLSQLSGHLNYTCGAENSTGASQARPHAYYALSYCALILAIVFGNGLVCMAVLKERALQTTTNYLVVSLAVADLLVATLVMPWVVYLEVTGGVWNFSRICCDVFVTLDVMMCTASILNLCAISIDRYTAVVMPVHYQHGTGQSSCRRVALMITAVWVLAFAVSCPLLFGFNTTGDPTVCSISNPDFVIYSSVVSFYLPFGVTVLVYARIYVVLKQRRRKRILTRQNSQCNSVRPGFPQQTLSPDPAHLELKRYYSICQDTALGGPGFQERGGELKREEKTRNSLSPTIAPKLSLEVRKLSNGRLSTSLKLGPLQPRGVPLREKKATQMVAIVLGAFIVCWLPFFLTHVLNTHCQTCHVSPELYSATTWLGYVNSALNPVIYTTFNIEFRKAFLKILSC
# Experiment: qHTS of D3 Dopamine Receptor Antagonist: qHTS
# Details: D3R cells, DiscoveRx beta-arrestin luminescence, antagonist mode; hits give low values
# Outline: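 Cells plated overnight at 1500 cells/well, then exposed to library compounds with dopamine controls for 90 minutes at 37 degrees C. DiscoveRx reagent added for 30–60 minutes at room temperature; luminescence read, quantitative HTS format.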
# % is set by controls: 0 for no effect and ±100 for the full control effect.
row,SMILES,"max response, negative = inhibition"
1,CCOC(=O)C1CCCCN1Cc1ccc(OC)c(OC)c1OC (stereo not drawn),-50.5% (active)
2,Cc1cc(C=O)c(C)n1-c1ccc(NC2CCCCC2)c([N+](=O)[O-])c1,-55.1% (active)
3,COc1cc2ccc(C(C)=O)c(O)c2cc1OC,-9.5% (inactive)
4,Cc1nnc(SCC(=O)NNC(=O)c2ccc(Cl)cc2)n1CC1CCCO1 (stereo not drawn),-18.7% (inactive)
5,Cn1ncc([N+](=O)[O-])c1C(=O)Nc1cc(Cl)ccc1Cl,0% (inactive)
6,CCn1c(SCC(=O)NCC2CCCO2)nc2ccccc21 (stereo not drawn),1.46% (inactive)
7,O=C1CCC(=O)N1CCC(=O)N(C(=O)NC1CCCCC1)C1CCCCC1,14.6% (inactive)
8,C[N+](C)(C)CCNC(=O)c1c[nH]c2ccccc12,0% (inactive)
9,Cc1ccccc1S(=O)(=O)NC(=O)C1(C)CCN1C(=O)Cc1ccc(Cl)cc1Cl (stereo not drawn),-7.52% (inactive)
10,Cc1cccc(N2C(=O)N3[C@H](c4ccc(F)cc4)[C@@H]4C(=O)N(C5CCCCC5)C(=O)[C@@H]4[C@]3(Cc3ccccc3)C2=O)c1,-58.6% (active)
11,CC(=O)N1Cc2cc(C(=O)NCc3cccc(F)c3)nc(-c3cccc(C4=CCCC4)c3)c2[C@H]1CCO,4.11% (inactive)
12,CCCOc1ccc(F)cc1-c1cc(C(=O)Nc2ccc(F)cc2)[nH]n1,12.6% (inactive)
13,COc1ccc(NC(=O)N(C)C[C@@H]2OCc3cn(nn3)CCCC(=O)N([C@H](C)CO)C[C@H]2C)c(OC)c1,-1.72% (inactive)
14,N#Cc1nc(N)nc(N(c2ccccc2)c2ccccc2)n1,-74% (active)
15,COc1ccccc1CN1CCN(Cc2cc(OC)c(OC)cc2OC)CC1,-21.9% (inactive)
16,CCCS(=O)(=O)NC(=O)C1(C)CCCN(C(=O)c2cccs2)C1 (stereo not drawn),-7.3% (inactive)
17,CCOC(=O)[C@]12CCCC=C1N(CCC1=CCCCC1)C(=O)[C@H](CC(=O)NCCCOC)C2,7.2% (inactive)
18,CC1(C)CN(CCc2ccccc2)C(=O)[C@H]1CC(=O)Nc1ccc(Br)cc1,-16% (inactive)
19,CC1(C(=O)Nc2cccc3c2CCCC3)CCN1C(=O)C1(c2ccccc2)CC1 (stereo not drawn),11.6% (inactive)
20,COC(=O)c1ccc2c(c1)S(=O)(=O)NC2C (stereo not drawn),18.4% (inactive)
21,COc1cc(C(CCN2CCN(c3ccccc3)CC2)c2c(OC)cc(OC)c3ccc(=O)oc23)cc(OC)c1OC (stereo not drawn),-84.7% (active)
22,CCN(CC)CCCNC(=O)c1cc(-c2cccc(Cl)c2)on1,-19.8% (inactive)

row,SMILES,"max response, negative = inhibition"
1,CCCCN(C=O)c1c(CC)nc2c(OCCC3CCCCC3)cccn12,-10.7% (inactive)
2,O=C(CSc1ccc(Cl)cc1)NC1CC1,20.3% (inactive)
3,COc1ccc(C(CNC(=O)c2cccnc2SC)N2CCOCC2)cc1 (stereo not drawn),-18.5% (inactive)
4,CC1CCCN(CC(O)COCc2ccccc2)C1 (stereo not drawn),-0.0789% (inactive)
5,CN1CCC[C@@H]1CCO[C@](C)(c1ccccc1)c1ccc(Cl)cc1,-107% (active)
6,COC(=O)c1ccc2nc(-c3ccccc3)c(Cc3ccc(OC)cc3C)n2c1,-9.42% (inactive)
7,COc1ccc(S(=O)(=O)Nc2ccc3cn[nH]c3c2)cc1[N+](=O)[O-],-18.8% (inactive)
8,C=C1C(=O)[C@]23C[C@H]1CCC2[C@@]1(C)C(C[C@@H]3O)[C@](C)(C(=O)O)CC[C@@H]1O (stereo partly drawn),-16.7% (inactive)
9,Cc1ccccc1NC(=O)Cc1nc(COC(=O)CNC(=O)c2ccc(Cl)cc2Cl)cs1,-6.28% (inactive)
10,COC(=O)c1nc(NC(=O)c2ccccc2)n[nH]1,24.5% (inactive)
11,CCOC(=O)N1CCC(Nc2c(NCCN3CCN(c4cccc(Cl)c4)CC3)c(=O)c2=O)CC1,0.472% (inactive)
12,COc1ccc(NS(=O)(=O)c2ccc(Oc3c(C#N)cccc3C#N)cc2)cc1,0.938% (inactive)
13,CNCC(O)CN1CCN(c2ccccc2OC)CC1 (stereo not drawn),4.65% (inactive)
14,CC1(C(=O)Nc2ccccc2Br)CCN1C(=O)CC1CC1 (stereo not drawn),27.1% (inactive)
15,COCCCNC(=O)c1ccc(-c2c(C)noc2C)c2ccoc12,0% (inactive)
16,Nc1nc2cc(Cl)ccc2n1N,0% (inactive)
17,CCc1ccccc1N1C(=O)C2C3CC(=O)C(c4ccccc43)C2C1=O (stereo not drawn),-6.94% (inactive)
18,COc1cc(COCC(O)CN2CCN(Cc3ccc4c(c3)OCO4)CC2)cc(OC)c1OC (stereo not drawn),-12.9% (inactive)
19,Cc1ccc(S(=O)(=O)Nc2nc(C)cc(-n3nc(C)cc3C)n2)cc1,-12.2% (inactive)
20,Cc1cc(C)c(NC(=O)CN2CCCCCC2)c(C)c1,1.9% (inactive)
21,CN(O)C(=S)c1ccccc1,-113% (active)
22,Oc1c(CN2CCN(c3ccc(F)cc3)CC2)cc(Cl)c2cccnc12,-59.7% (active)

row,SMILES,"max response, negative = inhibition"
1,O=C(c1cc(C(=O)N2CCN(c3ccc(F)cc3)CC2)cc([N+](=O)[O-])c1)N1CCN(c2ccc(F)cc2)CC1,-2.24% (inactive)
2,CCOC(=O)C1CCN(C(c2cc3cc(C)cc(C)c3[nH]c2=O)c2nnnn2C2CCCCC2)CC1 (stereo not drawn),18.8% (inactive)
3,CC1=CC(=C(C#N)c2nc3ccccc3s2)C=C(C)N1c1ccc(F)cc1F,-51.3% (active)
4,CCCNC(=O)C1(C)CCN(C(=O)c2cc(F)ccc2C)C1 (stereo not drawn),-11.8% (inactive)
5,Cc1cc(C)c(S(=O)(=O)NN=C2c3ccccc3[C@H]3Cc4csc[n+]4[C@@H]23)c(C)c1,8.56% (inactive)
6,Cc1ccccc1CN1C(=O)CSCC1(C)C(=O)Nc1c(C)cccc1C (stereo not drawn),4.29% (inactive)
7,CC(=O)NC(c1ccccc1)c1nc(-c2ccccc2C)cs1 (stereo not drawn),-13.7% (inactive)
8,CCCNC(=O)c1cc(C2CCCCN2C(=O)OC)on1 (stereo not drawn),0% (inactive)
9,CCCNC(=O)C1(C)CCCN(Cc2cccc(C(F)(F)F)c2)C1 (stereo not drawn),27.1% (inactive)
10,Cc1ccc(NC(=S)N(CCN(C)C)Cc2cccs2)cc1C,-25.3% (inactive)
11,CCN(CC)CCN(C(=O)c1ccc2c(c1)CCCC2)c1nc2c(OC)cccc2s1,-103% (active)
12,CCCOc1ccc(Cn2c(O)cc(=O)[nH]c2=O)cc1,-8.86% (inactive)
13,OC[C@@H]1CN(Cc2ccc(F)cc2)C[C@H](n2cnc3c(NC4CCCC4)ncnc32)O1,4.42% (inactive)
14,C[C@H]1COc2cc(N3CCSCC3)ccc2S(=O)(=O)N1,-22.5% (inactive)
15,OC(c1cc(Cl)cc(Cl)c1)c1ncc(-c2ccccc2C(F)(F)F)[nH]1 (stereo not drawn),2.77% (inactive)
16,O=NN(CCCl)C(=O)NCCc1cccc[n+]1[O-],-1.68% (inactive)
17,Cc1ccc(OCC(O)CN2CCN(CC(O)COc3ccc(C)cc3Cl)CC2)c(Cl)c1 (stereo not drawn),-59.6% (active)
18,COc1ccc(OCCCC(=O)Oc2ccc(OC)cc2)cc1,12.3% (inactive)
19,O=C(CCn1c(=O)[nH]c2ccccc2c1=O)NCCCN1CCN(c2cccc(Cl)c2)CC1,-71.4% (active)
20,Cc1cc(C(=O)NC2CC(C)(C)Cc3c2cnn3-c2ccccc2)n[nH]1 (stereo not drawn),-0.849% (inactive)
21,O=C(Nc1ccccc1Cl)/C(Cl)=C(\Cl)S(=O)c1ccccc1 (stereo not drawn),-94.9% (active)
22,CCOC(=O)N1CCN(Cc2nc(Cc3cccc(C(F)(F)F)c3)no2)CC1,-50.2% (active)

row,SMILES,"max response, negative = inhibition"
1,Cn1cc(Cl)c(C(=O)NNC(=S)Nc2cccc(Cl)c2)n1,-24.3% (inactive)
2,Cc1ccc(S(=O)(=O)N2CCOCC2)cc1C(=O)Nc1ccccc1N1CCCC1,13.7% (inactive)
3,Cc1sc2ncnc(SCC(=O)NC3CCS(=O)(=O)C3)c2c1C (stereo not drawn),-20.5% (inactive)
4,CCN(CC(=O)Nc1ccc(NC(C)=O)cc1)C(=O)C1CC(=O)N(c2ccc3c(c2)OCCO3)C1 (stereo not drawn),19% (inactive)
5,Cc1nccn1-c1ccc(NC(=O)[C@H]2O[C@@H](n3ccc(=O)[nH]c3=O)[C@H](O)[C@@H]2O)cc1,23.4% (inactive)
6,CC(=O)NC1C(Oc2ccc(C=O)cc2)OC(COC(C)=O)C(OC(C)=O)C1OC(C)=O (stereo not drawn),14.4% (inactive)
7,O=S1(=O)CC(N2CCN(CCO)CC2)CN1Cc1cn(Cc2cccc(Cl)c2)nn1 (stereo not drawn),-8.85% (inactive)
8,COc1ccc(-c2csc(Nc3cccc(C)n3)n2)cc1OC,42.5% (inactive)
9,Cc1cc(=O)[nH]c(SCC(=O)Nc2ccc(Br)cc2)n1,-12.6% (inactive)
10,Cc1ccc(-c2cnc(C(O)c3cccc(C)c3C)[nH]2)cc1 (stereo not drawn),-20.7% (inactive)
11,Cc1cc(C)n(CC(O)CN(c2ccccc2)S(=O)(=O)c2ccc3ccccc3c2)n1 (stereo not drawn),10.5% (inactive)
12,CC(C)C[C@@H]1Cc2[nH][nH]c(=O)c2[C@H](CCc2ccccc2)O1,-13% (inactive)
13,CCCNC(=O)C1(C)CCN(C(=O)c2ccc(F)cc2Cl)C1 (stereo not drawn),1.43% (inactive)
14,CCOC(=O)[C@]12CCC=C1N(Cc1cccc3ccccc13)C(=O)[C@H](CC(=O)NCc1cccc(C(F)(F)F)c1)C2,7.1% (inactive)
15,CCc1nc2c(OCCOc3ccccc3)cccn2c1N(C)C(=O)c1cccs1,-19.8% (inactive)
16,CCOC(=O)[C@]12CCCC=C1N(Cc1cccc3ccccc13)C(=O)[C@H](CC(=O)NCC13CC4CC(CC(C4)C1)C3)C2,-25.2% (inactive)
17,Nc1ccc2[nH]c(=S)sc2c1,-18.8% (inactive)
18,O=c1ccc2c(-c3ccccc3S(=O)(=O)O)c3ccc(O)c(O)c3oc-2c1O,-93.3% (active)
19,CC(=O)N(C1=C(Cl)C(=O)c2ccccc2C1=O)c1ccc(C(=O)O)cc1,-17.6% (inactive)
20,Cn1nccc1C(=O)N1CCCC(C(=O)c2ccc(Oc3ccccc3)cc2)C1 (stereo not drawn),22.9% (inactive)
21,CC(O)C(NS(=O)(=O)c1ccc(Cl)cc1)C(=O)OCc1cc([N+](=O)[O-])cc2c1OCOC2 (stereo not drawn),-82.9% (active)
22,CC1Cc2[nH][nH]c(=O)c2C(C2CC2)O1 (stereo not drawn),2.81% (inactive)
